# Source: PubChem BioAssay (National Center for Advancing Translational Sciences (NCATS))
# An excerpt weighted towards active compounds, which were near 15% of everything screened.
# DT40 TDP1 no CPT = qHTS for Inhibitors of human tyrosyl-DNA phosphodiesterase 1 (TDP1): qHTS in cells in absence of CPT. DT40 Tdp1-/- hTDP1 cells, no CPT, ATP luminescence, 48 h. Potency, µM (top dose mostly 46.2 µM), inactives show at the highest dose activity change, negative = growth inhibition, usual class: inhibitors. 15% of 420,000 active. AID 686978, 2013; note: nearly all actives have a fitted effect of over 55% in size
#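 Seeded 400 DT40-hTDP1 cells/well (vehicle DMSO, no 20 nM CPT); pinned compounds; ≥48 hr at 37 °C; CellTiter-Glo luminescence as viability measure.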
# ALOX12 inh = blocks human arachidonate 12S-lipoxygenase; AID 1671190; P18054; purified 12hLO, xylenol orange hydroperoxide absorbance; 1.1% of 580,000 active; Potency, µM (series often up to 108 µM), for inactives: at the top dose activity change, negative = inhibition, hits mostly inhibitors
#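 Hydroperoxide product was detected by ferrous iron/xylenol orange as the 573 to 405 nm absorbance ratio. Arachidonic acid at 40 uM (final) was turned over for 30 min at room temperature by 150 nM human 12hLO, pH 7.0 Hepes buffer, after 15 min compound preincubation.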
# RORgamma inh = ROR gamma (mouse) transcription inhibition | Drosophila S2 Gal4-RORgamma UAS-luciferase reporter, 20 h | Potency, µM (top dose mostly 53.6 µM), inactives show top-dose activity change, negative = inhibition, hits mostly inhibitors | P51450 | 5.4% of 310,000 active; note: nearly all actives have a fitted effect of over 60% in size
#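 A Gal4/UAS one-hybrid system in insect cells: metallothionein-promoter Gal4–ROR gamma fusion plus Photinus luciferase reporter. Copper sulfate 700 uM final, 20 hr ambient incubation, luminescent detection after 10 min with reagent.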
# ELG1 DNA repair = inhibitors of ELG1-dependent DNA repair in HEK293T cells. HEK293T ELG1-luciferase reporter, luminescence, 16 h; DNA damage induced by 5-fluorouridine. AID 504467. 2.3% of 330,000 active. Potency, µM (series often up to 46.1 µM), without a hit: at the top dose activity change, negative = inhibition, most hits filed as inhibitors; note: nearly all actives have a fitted effect of over 55% in size
#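 Quantitative HTS, concentration-response format. 2,000 cells/well co-treated with 5-fluorouridine and compound, 16 hr in 5% CO2 at 37 °C; ONE-Glo luminescence read after 30 min.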
# DT40 TDP1 CPT = DT40-hTDP1 cell growth loss with CPT | chicken DT40 Tdp1-/-;hTDP1 cells + 20 nM CPT, ATP luminescence, 48 h | Potency, µM (series often up to 46.2 µM), without a hit: top-dose activity change, negative = growth inhibition, hits mostly inhibitors | 12% of 420,000 active; note: nearly all actives have a fitted effect of over 55% in size
#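 Chicken DT40 Tdp1-/- cells complemented with human TDP1, 400 cells/well, exposed to compounds plus 20 nM camptothecin for at least 48 h at 37 C; viability read as ATP content by CellTiter-Glo luminescence.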
# Gal4-VP16 FLuc = inhibits Gal4-VP16 luciferase reporter, ROR gamma counter-screen. Drosophila S2 Gal4-VP16 UAS-luciferase, luminescence, 20 h. Potency, µM (series often up to 53.6 µM), inactives show at the highest dose activity, negative = inhibition, actives largely listed as inhibitors. 3.5% of 310,000 active;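 note: Gal4-VP16 expression switched on by copper sulfate through the metallothionein promoter; nearly all actives have a fitted effect of over 50% in size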
# ELG1 FLuc counter = luciferase inhibition in cell-free luciferin readout for ELG1 hits. shares compounds with ELG1 DNA repair. cell-free firefly luciferase luminescence counter-screen, ViewLux. Potency, µM (top dose mostly 46.1 µM), for inactives: top-dose activity change, negative = inhibition, actives largely listed as inhibitors. 3% of 350 active. AID 624247
# ELG1 Luc conf = confirmation of human ELG1-dependent DNA repair inhibitors | AID 624248 | HEK293T ELG1-luciferase levels, luminescence; cells co-treated with 5-fluorouridine | 68% of 670 active | Potency, µM (top dose mostly 46.1 µM), without a hit: at the highest dose activity change, negative = inhibition, actives largely listed as inhibitors | shares compounds with ELG1 DNA repair; note: nearly all actives have a fitted effect of over 55% in size
# ELG1 MMS Luc = inhibits ELG1-dependent repair under MMS stimulation in HEK293T cells; 53% of 670 active; shares compounds with ELG1 DNA repair; Potency, µM (highest dose often 46.1 µM), for the others: at the top dose activity change, negative = inhibition, actives largely listed as inhibitors; HEK293T luciferase-tagged ELG1 level, MMS stimulated; note: nearly all actives have a fitted effect of over 60% in size
# ELG1 5-FU = confirmation of ELG1 repair inhibitors: viability with 5FU. shares compounds with ELG1 DNA repair. cell viability with 5-FU, ELG1-dependent repair. Potency, µM (top dose mostly 46.1 µM), for inactives: top-dose activity change, negative = viability loss, hits mostly cytotoxic. 670 tested, under 10 active;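 note: ELG1-luc HEK293T cells cotreated with 5-fluorouridine at 10 µM final; viability measured 16 h after compound addition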
# ELG1 MMS viab = confirmation of ELG1 repair inhibitors: viability with MMS | shares compounds with ELG1 DNA repair | Cell viability with MMS, ELG1-dependent DNA repair | Potency, µM (top dose mostly 46.1 µM), without a hit: at the highest dose activity change, negative = viability loss, usual class: cytotoxic | 33% of 670 active | AID 624251;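 note: ELG1-luc HEK293T cells co-treated with 10 µM MMS; viability read 16 h after compound addition; nearly all actives have a fitted effect of over 60% in size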
# Cell viab unstim = unstimulated viability counter-screen for ELG1 repair hits; cell viability counter-screen, unstimulated, luminescence; shares compounds with ELG1 DNA repair; 8% of 900 active; Potency, µM (doses to about 45.9 µM), inactives show top-dose activity change, negative = loss of viability, hits mostly cytotoxic;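 note: compound exposure lasted 16 hours before reading; nearly all actives have a fitted effect of over 55% in size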
# FLuc enzyme = counter-screen for ELG1 repair inhibitors: firefly luciferase inhibition; shares compounds with ELG1 DNA repair; purified firefly luciferase, luminescence counter-screen; 10% of 350 active; Potency, µM (series often up to 57.5 µM), for the others: at the highest dose activity, negative = inhibition, usual class: inhibitors
# * marks the source's active call; other numbers are inactive results; ? = inconclusive; . = no result shown; [ ] = dose if it differs, or a comment. Calls come from the whole dose curve; as a rule, active = well fitted curve in the direction sought with a large enough effect; inconclusive = small, poorly fitted or top-dose-only effect, or another doubt; inactive = no such curve, though single readings can be large; an effect the other way counts as inactive or inconclusive. % is set by controls: 0 for no effect and ±100 for the full control effect; potency is the fitted concentration of half-maximal effect.
SMILES,DT40 TDP1 no CPT,ALOX12 inh,RORgamma inh,ELG1 DNA repair,DT40 TDP1 CPT,Gal4-VP16 FLuc,ELG1 Luc conf,ELG1 MMS Luc,ELG1 5-FU,ELG1 MMS viab,Cell viab unstim,others
Cc1ccc(-c2[nH]ncc2/C=N/n2c(COc3ccccc3)nc3ccccc3c2=O)cc1,?,11%,?,5.2µM*,?,?,3.2µM*,20µM*,?,28µM*,16µM*,ELG1 FLuc counter=-11%;FLuc enzyme=?
Oc1ccccc1-c1cc(-c2ccccc2)n[nH]1,?,?,.,?,?,.,.,.,.,.,-2%,
CCOc1cc(C(=O)Nc2cccc(OCC(=O)N3CCOCC3)c2)cc(OCC)c1OCC,-14%,-2%,9%,2.1µM*,4%,2%,8.9µM*,?,6%,0%,-18%,
COc1ccc(-c2noc(COC(=O)C3=CN(C)S(=O)(=O)N=C3C)n2)cc1,.,49%,.,.,.,.,.,.,.,.,.,
CCC(=O)N1CCc2cc(Br)cc(S(=O)(=O)N3CCC(C(=O)NCCCOC(C)C)CC3)c21,-24%,-14%,-8%,1.6µM*,14%,8%,7.9µM*,15%,?,4%,-2%,
COCCn1c(=N)c(C(=O)NCCc2ccc(OC)cc2)cc2c(=O)n3cccc(C)c3nc21,29µM*,37%,-17%,?,23µM*,4%,5µM*,?,?,3%,?,
COc1cc2c(cc1OC)C(COc1ccc(F)cc1)N(C(=O)Cc1ccccc1)CC2 (stereo not drawn),?,0%,.,.,?,.,.,.,.,.,.,
COc1ccc(CC(=O)Oc2ccc(Br)cc2Cl)cc1,.,-29%,.,.,.,.,.,.,.,.,.,
COc1ccccc1N1CCN(c2nccnc2SCC(=O)Nc2cccc(Cl)c2C)CC1,.,-14%,.,.,.,.,.,.,.,.,.,
COc1ccc(C(=O)N[C@H]2C[C@@H](Cc3cc(-c4ccccc4)on3)C2(C)C)cc1,.,-14%[176 µM],.,.,.,.,.,.,.,.,.,
COc1ccc(C(=O)N/N=C/c2cc(Br)ccc2O)cc1OC,3.3µM*,?,3.2µM*,2.1µM*,2.3µM*,4.5µM*,4µM*,13µM*,19%,16µM*,-13%,
O=C(COc1ccccc1F)NCC(c1ccc(F)cc1)N1CCOCC1 (stereo not drawn),-22%,-1%,.,-6%,-19%,.,.,.,.,.,.,
COc1ccc(C)cc1NC(=O)CN1CCCC1c1ccc2c(c1)OCCCO2 (stereo not drawn),?,?,.,4.1µM*,?,.,3.1µM*,18µM*,?,?,-10%,
Cc1ccc(-c2c[n+](Cc3ccc(Cl)cc3)c3n2CCC3)cc1,3.7µM*,98%,11%,2.6µM*,4.1µM*,-28%,?,7.9µM*,-4%,7.9µM*,4µM*,ELG1 FLuc counter=-14%;FLuc enzyme=-10%
O=c1cc(-c2cccc(F)c2)oc2ccc(Cl)cc12,.,8%,.,.,.,.,.,.,.,.,.,
CCOc1cccc2cc(C(=O)NCc3ccccc3)c(=N)oc12,?,.,11%,23%,?,22%,.,.,.,.,.,
CN(C)c1ccc(/C=C2\CCc3ccccc32)cc1,?,.,.,.,?,.,.,.,.,.,-6%,
CC(=O)Nc1ccc(NC(=O)CSc2nc3ccccc3nc2N2CCC(C)CC2)cc1,?,-18%,-2%,-12%,5%,-2%,.,.,.,.,.,
Cc1ccc([N+](=O)[O-])cc1Nc1nc(N2CCOCC2)nc(N2CCOCC2)n1,-22%,2%,-3%,16µM*,4%,-23%,8.9µM*,?,?,?,?,ELG1 FLuc counter=62%;FLuc enzyme=-6%
Cc1ccccc1-n1c(C)nnc1SCC(=O)Nc1c(C#N)c(C)c(C)n1Cc1ccccc1,.,1%,.,.,.,.,.,.,.,.,.,
CN(C)c1ccc(CN[C@H]2[C@H](O)[C@@H](N(C)CCc3ccccn3)[C@@H]3OC[C@H]2O3)cc1,.,37%[176 µM],.,.,.,.,.,.,.,.,.,
O=C(Nc1ccc(Cc2ccncc2)cc1)c1cccc([N+](=O)[O-])c1,?,-13%,12%,-3%,?,?,.,.,.,.,.,
CCCC(=O)Nc1c2c(nc3ccccc13)N(c1ccccc1)CC2,?,.,1%,-18%,?,-3%,.,.,.,.,.,
COc1ccc(Cl)cc1NC(=S)NCCCN1CCCC1=O,-19%,14%,-4%,?,-16%,-3%,.,.,.,.,.,
Cc1nc2ccccn2c1C(=O)N/N=C/c1ccccc1,8%,10%,1%,-1%,16%,-4%,.,.,.,.,.,
COc1ccc(/C=C/c2ccc3ccccc3n2)c(OC)c1,11µM*,.,.,.,16µM*,.,.,.,.,.,-25%,ELG1 FLuc counter=-9%;FLuc enzyme=?
COc1ccc(C)cc1Nc1nc(N)c2ccccc2n1,?,?,29%,10%,?,-1%,.,.,.,.,.,
